Imprint erasure = qHTS Assay for Compounds that Induce Erasure of Genomic Imprints; mouse ES Peg3-LacZ reporter, beta-gal luminescence, 40 h; Potency, µM (highest dose often 60.7 µM), for the others: top-dose activity change, positive = activation, most hits filed as activators; 110,000 tested, 0.02% active; AID 1948, 2009
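Imprint erasure is scored as LacZ activity from the silenced maternal Peg3 allele in feeder-free female ES cells cultured 40 h with LIF. Luminescence is normalized to in-plate negative controls and fitted to the Hill equation.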
p53ts 39C tox = qHTS Screen for Compounds that Selectively Target Cancer Cells with p53 Mutations: Cytotoxicity of p53ts Cells at the Nonpermissive Temperature. H1299-p53A138V viability at 39C, ATP luminescence, 24 h. Potency, µM (doses to about 46.1 µM), for the others: top-dose activity change, negative = cell killing, actives largely listed as cytotoxic. 130,000 tested, 1.5% active; also: % is scaled to controls: 0 for no effect and ±100 for the full control effect; nearly all actives have a fitted effect of over 55% in size
p53ts 32C kill = qHTS Screen for Compounds that Selectively Target Cancer Cells with p53 Mutations: Cytotoxicity of p53ts Cells at the Permissive Temperature | Potency, µM (top dose mostly 46.1 µM), without a hit: at the highest dose activity change, negative = cytotoxicity, usual class: cytotoxic | H1299-p53A138V at 32C, ATP luminescence viability, 24 h | 130,000 tested, 0.93% active | AID 924, 2007;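 also: 0% = DMSO and -100% = full killing by reference compound; nearly all actives have a fitted effect of over 55% in size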
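H1299-p53 A138V cells (temperature-sensitive p53) exposed 24 h to up to 46 uM compound at 32C, where p53 is wild-type in conformation. Viability read as ATP luminescence and normalised to DMSO and 100 uM tamoxifen. AC50 fitted with the Hill equation.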
Active calls of the source: *; ? = inconclusive; . = not tested or not shown; ! = repeats disagree; [ ] = another dose, or the depositor's remark. Hits are enriched below; roughly 1.6% of the tested compounds scored in any of these assays. Calls follow the shape of the dose curve; as a rule, active = well fitted curve in the direction sought with a large enough effect; inconclusive = small, poorly fitted or top-dose-only effect, or another doubt; inactive = no such curve, though single readings can be large; an effect the other way counts as inactive or inconclusive. Potency is read from the fitted curve at half-maximal effect.

SMILES | Imprint erasure | p53ts 39C tox | p53ts 32C kill
Oc1ccc(NCc2ccc(OCc3ccccc3)cc2)cc1 | -54%[10.9 µM] | 20µM* | ?
O=C(NCc1ccco1)c1ccc(Cn2c(SCc3ccccc3F)nc3cccnc32)cc1 | . | . | -26%
Cc1ccc(-c2nnc(Nc3ccc(OCC(N)=O)cc3)c3ccccc23)cc1S(=O)(=O)N(C)C | -5%[10.9 µM] | ? | 16%
O=C(Nc1ccc2oc(-c3cc(Br)ccc3Cl)nc2c1)c1cc2ccccc2o1 | -2%[10.9 µM] | 5µM* | ?
CC(=O)c1ccc(NC(=O)CSc2nnc(NC(=O)NC3CCCCC3)s2)cc1 | -18%[10.9 µM] | 7.9µM* | 7.1µM*
Nc1nc(-c2nc3ccccc3[nH]2)cs1 | -82% | 13µM* | 16µM*
CSc1nc2c(sc3ccccc32)c(=O)n1Cc1ccc(C)cc1 | -15%[10.9 µM] | -17% | -6%
Cc1ccc2c(c1)cc1c(=O)n(CC(=O)NCc3ccco3)nc(C)n12 | 8%[10.9 µM] | -6% | 4%
Cc1cc(Nc2ccc(C)c(Cl)c2)n2nc(-c3ccccc3)nc2n1 | -6%[10.9 µM] | -20% | 8%
Cc1cc(Nc2ccccc2)nc(-c2ccccc2O)n1 | -20% | 0% | -12%
COc1ccc(OC)c(CNS(=O)(=O)c2c(C(=O)N3CCC(C)CC3)c(C)n(C)c2C)c1 | -9%[10.9 µM] | -14% | 9%
O=C(NC1=NCCS1)c1csc2ccccc12 | . | ? | 13µM*
Cc1ccc(-n2ncc3c(N4CCCCC4)ncnc32)cc1 | -74%[10.9 µM] | 1.6µM* | 1.6µM*
Cc1[nH]nc(-c2ccc(O)cc2O)c1-c1ccc(Cl)cc1 | -10% | 2% | 16%
CCCCCCC/C=C\CCCCCCCCC(=O)O | -11% | 11% | -5%
CCN1CCN(C(=O)c2ccc3c(c2)N(Cc2c(F)cccc2Cl)C(=O)c2ccccc2S3)CC1 | -2%[10.9 µM] | 9% | 19%
CCc1ccc(C(=O)c2cn(Cc3ccc(F)cc3)c3cc(OC)c(OC)cc3c2=O)cc1 | -5%[10.9 µM] | -21% | 7%
COc1ccccc1NC(=O)CC(C)n1nc(C)cc1C (configuration not stated) | -8%[10.9 µM] | 7% | -2%
Cc1ccc(Cl)cc1-n1c(SCC(=O)NCc2ccccc2)nc2n[nH]c(C)c2c1=N | 4%[10.9 µM] | ? | -4%
CC(C)c1ccc(-c2noc(SCC(=O)N3CCN(c4ccccc4F)CC3)n2)cc1 | -13%[10.9 µM] | 6.3µM* | ?
CCc1ccc(-n2c(SCc3ccccc3Cl)nc3[nH]ncc3c2=O)cc1 | 24%[10.9 µM] | ? | ?
CCCCCCCC/C=C\CCCCCCCC(=O)N[C@@H](CO)Cc1ccc(O)cc1 | -32% | 32µM* | ?
CC1COC2=C1C(=O)C(=O)c1c2ccc2c1CCCC2(C)C (configuration not stated) | -21% | -20% | -2%
COc1ccc(CC(=O)N2CC(=O)Nc3ccc(F)cc3C2c2ccccc2)cc1 (configuration not stated) | -7%[10.9 µM] | 36% | 5%
CCCCCCN(C(=O)CCCCCN1C(=O)NC(c2ccccc2-c2ccccc2)C(C(=O)OCc2ccccc2)=C1C)C(C(=O)NCCCC)c1ccc(OCC(=O)OC)c(C(=O)OC)c1 (configuration not stated) | -11% | 14% | 24%
SMILES | Imprint erasure | p53ts 39C tox | p53ts 32C kill
C[N+](C)([O-])CCC=C1c2ccccc2CCc2ccccc21 | -16%[10.9 µM] | -2%[9.22 µM] | 4%[9.22 µM]
COCCN1CCN(Cc2ccc(C(=O)NC(C)C)cc2)C(=O)C1=O | -12%[10.9 µM] | -12% | -8%
COc1ccc(Cl)cc1NC(=O)CCCS(=O)(=O)c1nc(-c2ccc(OC)c(OC)c2)cc(C(F)(F)F)n1 | -30%[10.9 µM] | 3.2µM* | ?
COCCn1c(=O)c(-c2cccc(C#N)c2)nc2cnc(N3CCN(C)CC3)nc21 | ? | 1% | -2%
CO[C@@H]1/C=C\CC(=O)N2CCC[C@@H]2C(=O)OC[C@H](C)C(=O)OC[C@H]1C | . | 2%[9.22 µM] | -3%[9.22 µM]
CCCCCSc1nc2sc3c(c2c(=O)n1-c1ccccc1)CCN(C(C)=O)C3 | -8%[10.9 µM] | 13µM* | ?
COc1ccccc1NC(=O)CN1CCN(CC(=O)Nc2ccc3c(c2)OCCO3)CC1 | -7% | 25µM* | 9%
COc1cccc(CNC(=O)c2cnc(N3CCCCC3)c3ccccc23)c1 | -6%[10.9 µM] | -16% | -7%
O=c1c(N2CCN(c3ccccc3)CC2)csc2ccc(Cl)cc12 | -16%[10.9 µM] | -8% | 5%
CC1=C(C(=O)Nc2ccc(C)cc2C)C(c2cc(Br)ccc2F)n2ncc(C(=O)Nc3ccc(C)cc3)c2N1 (configuration not stated) | -20%[10.9 µM] | 13µM* | ?
Cc1nnc(N2CCN(C(=O)Nc3cc(F)ccc3F)CC2)c2nn(-c3ccc(Cl)cc3)c(C)c12 | -10%[10.9 µM] | 13µM* | ?
COC(=O)NC(c1ccc(Cl)cc1)C(C(C)=O)C(=O)OC (configuration not stated) | . | -7%[9.22 µM] | 8%[9.22 µM]
O=C(O)/C(=C\c1ccncc1)c1cccc2ccccc12 | 5%[10.9 µM] | 1%[9.22 µM] | -1%[9.22 µM]
COc1ccc(C(C(O)C(=O)c2c[nH]c3ccccc23)N2CCN(c3ccc(OC)cc3)CC2)cc1 (configuration not stated) | -26% | -23% | 4%
c1ccc(CNc2ncnc3c2cnn3-c2ccccc2)cc1 | -20% | -2% | -3%
O=c1c(-c2cccs2)nc2cnc(N3CCNCC3)nc2n1Cc1cccs1 | -55% | ? | ?
CN1C=CC(=C2C(=O)c3ccccc3C2=O)C=C1 | -88% | 10µM* | 13µM*
C=C(C)C(=O)OC | 9% | 3% | 4%[1.84 µM]
CCn1c(CN2CCCCCC2=O)nnc1SCc1cnc(-c2ccccc2)s1 | -20% | -4% | 2%
O=S1(=O)c2ccccc2N(Cc2ccc(Cl)cc2F)c2ccccc21 | -8%[10.9 µM] | 2% | -1%
NNc1nncc2ccccc12 | -14% | 10µM* | 7.9µM*
Cc1cc(=O)cc2oc3cc(N)c(-c4c(C)cc(O)cc4O)c(C)c3nc1-2 | -9% | -17% | -1%
CCOC(=O)c1cc(-c2ccccc2)n(CC(=O)Nc2cc(Cl)c(OC)cc2OC)c1C | -10%[10.9 µM] | 20µM* | 0%
Cc1cccc(NC(=O)C2CCCN(S(=O)(=O)c3cnc[nH]3)C2)c1C (configuration not stated) | -7%[10.9 µM] | -17% | 22%
CCOC(=O)Cc1c(C)nc2c(-c3cccc(Br)c3)c[nH]n2c1=O | -30% | 13µM* | ?
SMILES | Imprint erasure | p53ts 39C tox | p53ts 32C kill
Cc1ccc(NC(=O)C(Cc2ccccc2)NS(=O)(=O)c2ccc3c(c2)c(=O)n(C)c(=O)n3C)cc1 (configuration not stated) | 12%[10.9 µM] | -11% | 4%
COc1cccc(NC(=O)COc2ccccc2C(N)=O)c1 | -79% | 10µM* | 16µM*
O=c1c2c3c(sc2n(Cc2cc(=O)n4ccccc4n2)c(=O)n1-c1ccc(Cl)cc1)CCC3 | -5%[10.9 µM] | 26% | 8%
O=C(CN1CCN(CC(=O)Nc2ccccc2F)CC1)Nc1ccc(Cl)c(C(F)(F)F)c1 | 20%[10.9 µM] | ? | 5%
CCN(CC)c1ccc(NC(=O)c2ccc(Br)o2)cc1 | -52% | ? | 13µM*
COc1cc(OC)cc(C(=O)Nc2cc(-c3nc4ccccc4[nH]3)ccc2C)c1 | -17%[10.9 µM] | -7% | -10%
CCOC(=O)c1ccc(NC(=O)c2c(NCc3cc(OC)c(OC)cc3OC)sc3c2CCCC3)cc1 | -8%[10.9 µM] | 6% | 11%
Cc1ccc(Cl)cc1NC(=O)Cn1nnc2sc3c(c2c1=O)CCC(C(C)(C)C)C3 (configuration not stated) | 7%[10.9 µM] | -19% | 4%
COc1cc2c(C#N)c(N3CCN(c4ccccc4OC)CC3)nc(N)c2c(N)n1 | -22% | ? | ?
CCOc1ccc(C(=O)Nc2ccc3nc(SCC(=O)N4CCOCC4)sc3c2)cc1 | -18%[10.9 µM] | -24% | -13%
